This note sets out measurements from PubChem BioAssay AID797 (University of Pittsburgh Molecular Library Screening Center, 2007).

Hit rate of the full screen: of about 200,000 compounds, about 110 (0.055%) were called active. No stated cut-off is given here; in the data, active means inhibition above about 50%; inactive means the rest. What follows is part of a selection rich in actives, with near analogues and random picks from the rest.

Sequence of Serine/threonine-protein kinase D1 (Homo sapiens) (Q15139 whole entry, looked up): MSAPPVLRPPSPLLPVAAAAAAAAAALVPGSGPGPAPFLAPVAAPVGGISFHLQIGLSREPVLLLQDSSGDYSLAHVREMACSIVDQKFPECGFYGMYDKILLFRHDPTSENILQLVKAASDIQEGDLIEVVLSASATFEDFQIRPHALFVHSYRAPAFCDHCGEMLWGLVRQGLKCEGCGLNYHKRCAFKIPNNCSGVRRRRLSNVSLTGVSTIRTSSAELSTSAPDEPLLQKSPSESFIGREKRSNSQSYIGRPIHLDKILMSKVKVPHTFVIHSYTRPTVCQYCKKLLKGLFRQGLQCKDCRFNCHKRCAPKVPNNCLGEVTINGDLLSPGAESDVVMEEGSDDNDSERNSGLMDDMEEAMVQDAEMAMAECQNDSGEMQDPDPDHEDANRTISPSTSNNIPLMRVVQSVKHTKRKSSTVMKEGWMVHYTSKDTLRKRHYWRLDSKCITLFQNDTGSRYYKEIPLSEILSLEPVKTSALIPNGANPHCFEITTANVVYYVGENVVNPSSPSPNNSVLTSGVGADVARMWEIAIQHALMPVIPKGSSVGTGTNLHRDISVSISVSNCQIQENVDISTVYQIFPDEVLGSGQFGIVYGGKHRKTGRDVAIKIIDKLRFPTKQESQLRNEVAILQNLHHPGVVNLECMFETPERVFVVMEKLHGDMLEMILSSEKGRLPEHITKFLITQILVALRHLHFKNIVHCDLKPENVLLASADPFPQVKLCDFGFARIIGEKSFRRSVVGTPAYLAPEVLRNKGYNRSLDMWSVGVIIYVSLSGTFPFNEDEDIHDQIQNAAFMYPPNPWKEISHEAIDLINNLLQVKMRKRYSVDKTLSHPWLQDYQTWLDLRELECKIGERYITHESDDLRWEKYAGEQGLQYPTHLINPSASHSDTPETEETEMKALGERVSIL

The experiment concerns the target Serine/threonine-protein kinase D1 (Homo sapiens) (UniProt Q15139). The experiment in a line: inhibitors of human PKD1 kinase, biochemical, fluorescence polarization (AID 797). As to conditions: PKD1 kinase fluorescence polarization assay; hits give high values; concentration not given here.
As for `O=C(NC1CCCCC1)C1CC(=O)N(CCc2ccccc2)C1` (stereo not given), the inhibition is -8.12% (inactive). Under `COC(=O)c1ccccc1SC1CC(=O)N(c2cccc(C)c2)C1=O` (stereo not given) stands -3.82% (inactive); under `c1ccc(-c2csc(N3CCc4ccccc4C3)n2)cc1`, -5.96% (inactive); under `Cc1cccc(/C(N)=N/OC(=O)c2ccccc2Cl)c1`, -1.38% (inactive). With `Cc1scc(C(=O)NNC(=S)NCc2ccccc2)c1C` the figure was -7.68% (inactive); with `CN(CCc1cn[nH]c1)C(=O)CC1C(=O)NCCN1Cc1cccc(Oc2ccccc2)c1` (stereo not given), -3.31% (inactive). In the case of `CC1(C)CC(=O)C2=C(C1)N=C1SCCC(=O)N1C2c1ccc(C(F)(F)F)cc1` (stereo not given), the inhibition was -8.04% (inactive). Under `COC(=O)C1(O)CC(C(C)C)=NN1C(=O)c1ccc(Cl)cc1` (stereo not given) stands -10.1% (inactive).

Regarding `O=C(/C=C/c1ccc2c(c1)OCO2)NCc1cn2cc(Cl)ccc2n1`, the inhibition was -5.4% (inactive). For the molecule `CCN(CC)CCOCCOc1ccc(Cl)c2ccccc12`, the inhibition was -3.28% (inactive). For the molecule `Cn1nccc1CNC(=O)c1ccnn1C`, the inhibition was -0.52% (inactive).

`O=C(Cc1c[nH]c2ccccc12)N/N=C/c1cccc(F)c1`: the inhibition was 12.4% (inactive). With `S=c1[nH]cc(-c2ccc(Cl)cc2)n1-c1ccccc1` the figure was -3.56% (inactive); with `Cc1nnsc1C(=O)Nc1cccc(Cl)c1C`, -5.78% (inactive); with `Cc1ccc2c(=O)oc(N(C)C)nc2c1`, 1.27% (inactive). With `CC1(C)C(C=C(Cl)Cl)C1C(=O)N(Cc1ccc(Cl)cc1)C1CCS(=O)(=O)C1` (stereo not given) the figure was 0.63% (inactive); with `CN(CCc1cnn(C)c1)Cc1cn(C)nc1-c1ccccc1F`, 0.1% (inactive); with `O=C(CSc1ccc(-c2cccs2)nn1)Nc1ccccc1F`, 2.17% (inactive). In the case of `O=C(Cc1cccs1)Nc1cccc(-c2nc3ccccc3[nH]2)c1`, the inhibition is -1.91% (inactive). Under `COc1ccc(S(=O)(=O)Nc2cccnc2)c(Cl)c1Cl` stands -2.39% (inactive); under `OC(CNCc1ccc(Cl)c(Cl)c1)c1ccccc1` (stereo not given), -3.03% (inactive). With `CN1CCN(c2ccc(S(=O)(=O)N3CCCCC3)cc2NC(=O)Cc2ccccc2F)CC1` the figure was -6.13% (inactive).

On to `Cc1ccc(O)c(-c2cc(C(=O)NCc3ccccc3)[nH]n2)c1`, for which the inhibition is -6.87% (inactive).

Consider `C=CCC(C(=O)c1ccccc1)[N+](C)(C)CC=C` (stereo not given), for which the inhibition is -3.34% (inactive).

Take `CN1CCN(C(c2cc3cc4c(cc3[nH]c2=O)OCCO4)c2nnnn2C2CCCC2)CC1` (stereo not given): the inhibition is -0.35% (inactive). With `CCCCCC(=O)NC(=S)NNC(=O)c1ccc([N+](=O)[O-])cc1` the figure was -0.76% (inactive); with `O=C(NN1C(=O)C2C3C=CC(O3)C2C1=O)c1ccncc1` (stereo not given), -9.52% (inactive); with `CN(CC(=O)Nc1ccccc1F)CC(=O)Nc1ccccc1Br`, -7.89% (inactive). `O=C1/C(=C/c2cccs2)CCC1C1CCCC1` (stereo not given): the inhibition was -1.44% (inactive). Take `O=C(CSc1ncnc2c1nnn2Cc1ccc(F)cc1)NC1CCCC1`: the inhibition was -10.6% (inactive). With `Cc1onc(C(=O)NN)c1C(=O)N1CCN(C(c2ccccc2)c2ccccc2)CC1` the figure was 6.23% (inactive); with `Cc1nc(-c2ccc(Cl)cc2)sc1C(=O)CBr`, 2.56% (inactive). With `CC(Oc1ccc(Cl)cc1)c1ccnn1S(C)(=O)=O` (stereo not given) the figure was -7.83% (inactive); with `Cc1ccc2nsnc2c1NC(=O)c1ccccc1[N+](=O)[O-]`, -3.06% (inactive); with `CCO[C@H]1OC(C(=O)O)=C[C@@H](C2CCCCC2)[C@@H]1CCCO`, 1.68% (inactive).

For `CC1(C)CC(=O)C(N=Nc2ccc(S(=O)(=O)N3CCCCCC3)cc2)=C(O)C1`, the inhibition is 4.42% (inactive). Under `O=C(CSc1ccc(-c2ccc(F)cc2)nn1)Nc1ccc2c(c1)OCCO2` stands -0.29% (inactive); under `CCOc1ccc(-c2c(C)n([O-])c3c([n+]2=O)CCCC3)cc1`, -3.86% (inactive). `O=C(CCc1ccccc1)NNC(=O)c1ccc(Br)cc1`: the inhibition was 4.58% (inactive).

Consider `CCn1nc(C)c(/C=N/NC(=O)Cc2ccc(Cl)cc2)c1C`, for which the inhibition is 3.28% (inactive). Under `CCCOC(=O)c1ccc(N2C(=O)c3ccccc3C2=O)cc1` stands 1.49% (inactive). With `Cc1ccc2c(c1)N(CC(=O)N(Cc1ccccn1)Cc1ccco1)C(=O)C(C(C)C)O2` (stereo not given) the figure was -5.96% (inactive). With `Cc1ccc(-c2c(C)n([O-])c3c([n+]2=O)CCC3)cc1` the figure was -5.77% (inactive); with `O=C1CCCC2=C1C(c1cccs1)CC(=O)N2c1ccc(F)cc1` (stereo not given), -3.47% (inactive). For the molecule `Cc1cc(N/N=C/c2ccccc2F)c2ccccc2n1`, the inhibition was 4.69% (inactive).

Take `S=C1NC(c2ccccc2)=NCN1c1ccc(Br)cc1`: the inhibition was 0.72% (inactive). `CCC(=O)NC(=S)Nc1ccc(NC(=O)c2ccco2)c(Cl)c1`: the inhibition was -0.32% (inactive). In the case of `O=C(Cc1ccc([N+](=O)[O-])cc1)N/N=C/c1ccco1`, the inhibition is -4.83% (inactive).

Turning to `Cc1ccc(-c2nnc(SCC(=O)N/N=C/c3cccs3)n2-c2ccc(C)cc2)cc1`, the inhibition is -3.67% (inactive). Under `COc1cccc(CNC(=O)CCN2C(=S)NC(C)(C)CC2C)c1` (stereo not given) stands 16.6% (inactive). In the case of `NC(=O)c1ncc(C(F)(F)F)cc1Oc1ccc(F)cc1`, the inhibition was -8.91% (inactive). For the molecule `CCN(CC)CCNC(=O)CCCCCn1c(=O)[nH]c2cc(C(=O)OC)ccc2c1=O`, the inhibition was -5.2% (inactive). Under `COc1ccc(NC(=O)c2sc(N3CCOCC3)nc2-c2ccccc2)c(OC)c1` stands -1.24% (inactive); under `CC(NC(=O)C(=O)N/N=C/c1ccc(Cl)cc1)c1ccccc1` (stereo not given), -2.86% (inactive); under `CCOc1ccc(-n2c(SCC(=O)NC3CCS(=O)(=O)C3)nnc2-c2cccnc2)cc1` (stereo not given), 0.66% (inactive). With `CC(=O)Nc1ccc(S(=O)(=O)N(CCc2ccccc2)CC(=O)N/N=C/c2ccc(C(=O)O)cc2)cc1` the figure was 5.13% (inactive); with `COc1ccc(NC(=O)CC2C(=O)OCC3CCCCN32)cc1Cl` (stereo not given), -6.39% (inactive); with `CCCn1c(NC(=O)C23CC4CC(CC(O)(C4)C2)C3)nc2ccccc21`, -0.11% (inactive). As for `O=C(c1ccccc1)c1ccc(OCC(O)CN2CCCC2)cc1` (stereo not given), the inhibition is 13.5% (inactive). Take `CC(C)c1ccc(-c2noc(C3CCCN(S(C)(=O)=O)C3)n2)cc1` (stereo not given): the inhibition was 0.73% (inactive). With `COc1c(C)cc(C(=O)C2CCCN(S(=O)(=O)c3c(C)noc3C)C2)cc1C` (stereo not given) the figure was 11.5% (inactive); with `Cc1ccc2cc(CCNC(=O)c3c(-c4ccccc4Cl)noc3C)c(=O)[nH]c2c1`, 0.32% (inactive). Under `Cc1ccc(NC(=O)Cn2c(=O)n(CCC(=O)NC3CCN(Cc4ccccc4)CC3)c(=O)c3ccccc32)cc1` stands 0.69% (inactive); under `COCCSc1nnc(NC(=O)c2cc(OC)c(OC)cc2[N+](=O)[O-])s1`, -3.97% (inactive). Under `Cc1cc(N2CCN(C)CC2)nc2ccc(NC(=S)N3CCOCC3)cc12` stands -7.15% (inactive); under `Cn1c(=O)c2cc(S(=O)(=O)NCCC(=O)Nc3ccc(F)cc3F)ccc2n(C)c1=O`, -2.88% (inactive). `S=C(NN=C1CCN(Cc2ccccc2)CC1)NC1CCCCC1`: the inhibition is 1.24% (inactive). For the molecule `O=C(Nc1nnc(C2COc3ccccc3O2)o1)c1ccc(F)cc1` (stereo not given), the inhibition was -1.94% (inactive). Under `COC(=O)NNC(=O)C1CCC(C)CC1` (stereo not given) stands -3.54% (inactive).

With `Cc1ccc(NC(=O)CN2CCC(C(N)=O)CC2)cc1[N+](=O)[O-]`, the inhibition was 5.71% (inactive). `CCc1nnc(NC(=O)CSc2nc(SC)ns2)s1`: the inhibition is 1.32% (inactive).

As for `Cn1c(CCC(=O)Nc2ccccc2F)nnc1SCC(=O)Nc1ccccc1Cl`, the inhibition is -1.31% (inactive).

In the case of `CCOc1ccc(N2C(=O)Nc3ccccc3C2(O)C(=O)NCc2ccco2)cc1` (stereo not given), the inhibition is -4.75% (inactive). Take `O=C(NC1(C(F)(F)F)NC(=O)N(C2CCCCC2)C1=O)c1ccco1` (stereo not given): the inhibition is -4.49% (inactive).

For the molecule `CSc1cccc(NC(=S)N(Cc2ccccc2)Cc2ccccn2)c1`, the inhibition was -9.2% (inactive). For the molecule `Cc1cc(/C=C(/C#N)C(=O)Nc2ccc(Cl)cc2)c(C)n1-c1cccnc1`, the inhibition was 1.34% (inactive).

For `O=C(NN1C(=O)C2C3C=CC(O3)C2C1=O)c1ccccc1` (stereo not given), the inhibition is -7.27% (inactive). `O=C(N1CCCC1)C12CC3CC(C1)CC(C(=O)N1CCCC1)(C3)C2`: the inhibition is -14.2% (inactive).

As to `C/C(=N\OCC(=O)Nc1ccc(Br)cc1)c1cccs1`, the inhibition is -6.23% (inactive). With `O=C(NCCN1CCOCC1)Nc1cccc(Cl)c1` the figure was -8.08% (inactive).

As for `COC(=O)C1=C(C)N(c2ccc(C)cc2)/C(=C/c2ccc(O)cc2)C1=O`, the inhibition was 1.38% (inactive). Under `COc1ccc(-c2ccc(CCC(=O)O)n2-c2ccc(O)cc2)cc1` stands -3.57% (inactive); under `CCCCCCNCCn1cnc2c(N)ncnc21`, 6.16% (inactive); under `COc1ccc(CCNC(=O)COC(=O)C2CCCCC2)cc1`, 1.52% (inactive).

Regarding `CC(C)(C)NC(=O)NC(=O)CN1CCC(Cc2ccccc2)CC1`, the inhibition was -4.14% (inactive). Under `COc1cc(OC)c(C2=NOC(C(=O)Nc3c(C)n(C)n(-c4ccccc4)c3=O)C2)cc1Cl` (stereo not given) stands 5.19% (inactive); under `O=C(COc1nc2ccccc2nc1N1CCOCC1)NCC(F)(F)F`, -0.08% (inactive); under `CC(C)(C)c1nnc(N/N=C/c2ccc(O)cc2)n(N)c1=O`, -3.71% (inactive). Under `COc1ccc2ccccc2c1CNc1nnnn1C` stands -8.73% (inactive); under `CCN(CC(=O)Nc1ccccc1OC)C(=O)Cn1cnc2ccccc2c1=O`, 7.55% (inactive); under `Brc1c(CSc2nncc3ccccc23)nc2ccccn12`, 7.29% (inactive).

As to `O=C(CC1NCCc2ccccc21)Nc1cccc(Cl)c1` (stereo not given), the inhibition was -4.65% (inactive). Consider `Cn1cc(/C=C/c2nc3ccccc3c(=O)n2-c2cccc([N+](=O)[O-])c2)c2ccccc21`, for which the inhibition was -2.78% (inactive). For the molecule `O=C(O)CC(SCC(=O)Nc1ccc(Br)cc1)C(=O)O` (stereo not given), the inhibition is -6.53% (inactive). Take `COc1ccccc1C(=O)NN1C(=O)C2C3C=CC(O3)C2C1=O` (stereo not given): the inhibition was 52.7% (active).
